Compounds with a hit are over-represented: about 1.5% of the library has one in this group of screens.
Bcl-xL primary – Bcl-xL (human) inhibition; GST-Bcl-xL / FITC-Bim BH3 peptide fluorescence polarization; inhibition, % at 10.9 µM; Q07817; 320,000 tested, 0.7% active;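 active = inhibition above the mean of all tested compounds plus 3 SD, cutoff set per campaign, cut at about 30% in these data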;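 note: inhibitors lower millipolarization by displacing the labeled peptide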
IDE cell activ – IDE (human) activation, cell-based; P14735; HEK cells, FAbeta-B cleavage, fluorescence polarization; 0% vehicle, 100% cell-free pure enzyme wells; activation, % at 5.96 µM; 340,000 tested, 0.073% active; AID 493087;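 active = activation above the mean of all tested compounds plus 3 SD, set per screening campaign, cut at about 17% in these data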
GLD-1 TGE inh – GLD-1-TGE RNA interaction inhibition (C. elegans); 320,000 tested, 0.44% active; Q17339; purified GLD-1 + fluorescein TGE RNA, fluorescence polarization; inhibition, % at 5.96 µM; AID 2280;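 active = percent inhibition above a per-plate cutoff, the plate mean of test compounds plus 3 SD, cut at about 30% in these data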
Target sequence (Q17339 whole entry, looked up): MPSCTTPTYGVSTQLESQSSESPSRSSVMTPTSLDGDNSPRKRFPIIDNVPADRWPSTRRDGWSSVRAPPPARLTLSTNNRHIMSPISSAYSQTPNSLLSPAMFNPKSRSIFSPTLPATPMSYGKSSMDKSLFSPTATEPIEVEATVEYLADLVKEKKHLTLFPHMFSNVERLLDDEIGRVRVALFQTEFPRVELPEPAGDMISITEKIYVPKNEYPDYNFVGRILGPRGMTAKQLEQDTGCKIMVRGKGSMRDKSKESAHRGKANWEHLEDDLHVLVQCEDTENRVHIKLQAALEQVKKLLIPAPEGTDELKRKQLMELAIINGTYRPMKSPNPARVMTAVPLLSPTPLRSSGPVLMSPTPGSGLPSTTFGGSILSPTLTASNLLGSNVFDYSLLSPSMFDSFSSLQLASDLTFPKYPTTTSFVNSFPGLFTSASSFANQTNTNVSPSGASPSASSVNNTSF
MEX-5 binding – C. elegans MEX-5 TCR-2 RNA binding activity; Q9XUB2; 300,000 tested, 0.38% active; MEX-5/FITC-TCR2 RNA binding, fluorescence polarization; stronger effect = lower value; activity score (negative = inhibition of binding), % at 10 µM;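 active = inhibition past about -25% in most replicates, and total fluorescence under double the plate's negative control median, limit read from the data; inconclusive = replicates evenly split on the limit, or fluorescence at least double controls; inactive = too little inhibition in most replicates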
MCL1 BIM primary – MCL1-BIM-BH3 interaction inhibition (human); GST-MCL1 / FITC-Bim-BH3 fluorescence polarization; inhibition, % at 10.9 µM; 320,000 tested, 0.68% active;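 active = inhibition above the mean inhibition of all tested compounds plus 3 SD, set per campaign, cut at about 40% in these data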;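 note: higher means more loss of mP so more displacement of Bim peptide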
IDE inh – inhibits human insulin-degrading enzyme in HEK cells. FAbetaB cleavage, fluorescence polarization. inhibition, % at 5.59 µM. 320,000 tested, 0.41% active. AID 434962;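 active = percent inhibition above the average of all tested compounds plus 3 SD, set per screening campaign, cut at about 16% in these data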;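 note: IDE supplied by intact live HEK cells; FP after avidin binding of uncleaved biotin substrate so inhibition keeps polarization high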
A number is an active result; n = inactive; u = inconclusive; x = no result shown.

SMILES | Bcl-xL primary | IDE cell activ | GLD-1 TGE inh | MEX-5 binding | MCL1 BIM primary | IDE inh
CC1CCCN(S(=O)(=O)c2ccc(C(=O)Nc3sc4c(c3C(N)=O)CCN(C)C4)cc2)C1 (stereo not given) | n | n | n | n | n | n
CC1=C(C(=O)Nc2ccccc2)C(c2ccccc2[N+](=O)[O-])NC(=O)N1 (stereo not given) | 35.7 | n | n | n | n | n
O=C(N/N=C/c1ccc(N2CCOCC2)cc1)C1COc2ccccc2O1 (stereo not given) | n | n | n | n | n | n
COc1ccc2[nH]c3c(NCCN4CCCCC4)ncnc3c2c1 | n | n | n | n | n | n
COC(=O)CCC(=O)OC1(C)C(=O)C2=CN(CCCCO)C(c3ccc(OC)cc3)=CC2=C(Br)C1=O (stereo not given) | 32 | x | n | n | 40 | n
CCCOc1ccc(-c2c(C(=O)N/N=C(\C)c3ccco3)nnn2-c2nonc2N)cc1 | 69 | n | n | n | n | n
CCOC(=O)c1nc(-c2ccc(OC)c(OC)c2)no1 | n | n | n | n | n | n
C=CCOn1c(=O)c(-c2ccc(F)cc2)[n+]([O-])c2ccccc21 | x | n | x | n | x | x
O=C(/C=C/c1ccc(O)c(O)c1)O[C@H](Cc1ccc(O)c(O)c1)C(=O)O | x | x | x | -98 | x | x
C=CCN1C2CCCC1CC(NC(=S)Nc1ccc(Cl)cc1)C2 (stereo not given) | n | n | n | n | n | n
CCOc1cc2c(cc1/C=C(/C#N)c1ccc(C(=O)O)cc1)OCO2 | n | n | n | -32 | n | n
COc1ccc(OC)c2cc3ccccc3cc12 | x | n | x | x | x | x
Cc1ccc(/C=C2\SC(=S)N(CCCC(=O)Nc3ccccc3C(=O)O)C2=O)cc1 | n | n | n | n | n | n
O=C(c1cnn2c(C(F)(F)F)cc(-c3cccs3)nc12)N1CCN(C(c2ccccc2)c2ccccc2)CC1 | 85.1 | n | n | n | n | n
CCC(C)(C(=O)NC1CCCCC1)N(C)C(=O)c1ccccn1 (stereo not given) | 52 | n | n | n | n | n
COc1cc(CNc2ncnc3c2[nH]c2ccc(C)cc23)cc(OC)c1 | n | n | n | n | n | 55.5
CC(C)n1c(SCC(=O)Nc2nncs2)nnc1C1CC1 | n | n | n | n | n | n
CNC(=O)c1c(NC(=O)c2ccc(S(=O)(=O)N3CCCCC3C)cc2)sc2c1CCN(C)C2 (stereo not given) | n | n | n | -26 | n | n
CC(OC(=O)C1CC1C)C(=O)Nc1ncc(Cl)cc1Cl (stereo not given) | n | n | n | n | n | n
O=S(=O)(Nc1ccc(O)c2ccccc12)c1ccc(Br)cc1 | n | x | n | -27 | n | n
Cn1c(=O)c(-c2cc(=O)[nH][nH]2)c(O)c2ccccc21 | n | x | n | -30 | n | n
CCn1cnc2cc(NCc3ccc(OC)cc3)ccc21 | n | n | n | n | n | n
COc1ccc2nc3ccccc3nc2c1NC(=O)c1ccccc1Cl | n | n | n | -35.0 | n | n
O=C(Nc1ccccc1)N1CCCN(c2ccc(C(F)(F)F)cn2)CC1 | n | n | n | n | n | n
Cc1sc2nc(COC(=O)c3cccc(S(=O)(=O)N(C)c4ccccc4)c3)[nH]c(=O)c2c1C | 39 | n | n | n | n | n
SMILES | Bcl-xL primary | IDE cell activ | GLD-1 TGE inh | MEX-5 binding | MCL1 BIM primary | IDE inh
COc1cccc(C2=CC(c3ccccc3)n3ncnc3N2)c1 (stereo not given) | 39.0 | x | 50.5 | n | 41.1 | n
COc1ccc(S(N)(=O)=O)cc1C(=O)NNC(=O)CN(C)S(=O)(=O)c1ccc(Cl)cc1 | n | n | n | x | n | n
COc1cc(/C=C/C(=O)NCC2CCCCC2)cc(OC)c1OC | n | n | n | n | n | n
Cc1cccc(OCC(=O)NCC(=O)N/N=C/c2cc(Br)cc(Br)c2O)c1 | n | n | n | n | n | n
CC12CCC(=O)N1C(C(=O)OCC(=O)Nc1sccc1C#N)CS2 (stereo not given) | 40.2 | n | n | n | n | n
CC(C)CCn1c(=O)c2sccc2n2c(CCCC(=O)N3CCN(c4ccccn4)CC3)nnc12 | 71 | n | n | n | n | n
Cc1cc(N=Cc2cc(Br)ccc2O)no1 | n | n | n | n | n | n
COC(=O)Cn1c2ccc(C)cc2c2nc3ccccc3nc21 | x | n | x | n | x | x
COc1ccc(C(=O)NCc2ccc3c(c2)cc(C)n3C)cc1OC | 37 | n | n | n | n | n
O=C(CSc1nc(O)cc(=O)[nH]1)N1CCOCC1 | n | n | n | n | n | n

High-throughput results from PubChem.
